The supplement of paper PMC10849652
Targets with a hit are over-represented here; the source holds about 7,900 in all. About 0.6% of all pairs of compound and target were hits.

Columns and labels:
Assay in all cases: log2 fold change, soluble protein after heating vs DMSO (PISA); higher = thermal stabilisation; K562 cells, 10 uM, 30 min; active = over 0.2 and 3.5 SD of the protein, either way, in both replicates (recomputed)
[1] = compound: CC1=C(C=C(C=C1)NC(=O)C2=CC(=CC=C2)C(C)(C)C#N)NC3=CC4=C(C=C3)N=CN(C4=O)C
Outline: (§1)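 Values are thermal stability changes relative to control samples and are taken from duplicates. They are stated as log2 fold changes. Before quantification by TMTpro 16plex LC-MS/MS with equalised channel sums, K562 cells at 2×10^6 cells/mL were treated with 10 μM compound for 30 min, heated in aliquots for 3 min across 48°C-58°C, pooled, extracted in PBS with 0.5% NP-40 at 4°C, and centrifuged at 21,000xg for 90 min to give the soluble supernatant.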

[2] = compound: CC1=C(C=C(C=C1)NC(=O)C2=CC(=CC=C2)N(C)C)NC(=O)C3=CC=C(C=C3)O
Outline: as §1

[3] = compound: CC1=CC=C(C=C1)SC2=C3C=C(SC3=CN=C2)C(=O)N
Outline: as §1

[4] = compound: CC1=NC(=CC=C1)C2=C(N=C(N2)C(C)(C)C)C3=CC4=NC=CN=C4C=C3
Outline: as §1

Nexturastat A = compound: CCCCN(Cc1ccc(C(=O)NO)cc1)C(=O)Nc1ccccc1 [Nexturastat A]
Outline: as §1

vemurafenib = compound: CCCS(=O)(=O)Nc1ccc(F)c(C(=O)c2c[nH]c3ncc(-c4ccc(Cl)cc4)cc23)c1F [vemurafenib]
Outline: as §1

[5] = compound: CCCS(=O)(=O)Nc1ccc(F)c(C(=O)c2c[nH]c3ncc(Cl)cc23)c1F
Outline: as §1

[6] = compound: CCCc1cc(C)[nH]c(=O)c1CNC(=O)c1cc(-c2ccnc(N3CCN(C)CC3)c2)cc2c1cnn2C(C)C
Outline: as §1

givinostat = compound: CCN(CC)Cc1ccc2cc(COC(=O)Nc3ccc(C(=O)NO)cc3)ccc2c1 [givinostat]
Outline: as §1

barasertib = compound: CCN(CCCOc1ccc2c(Nc3cc(CC(=O)Nc4cccc(F)c4)[nH]n3)ncnc2c1)CCOP(=O)(O)O [barasertib]
Outline: as §1

[7] = compound: CC[C@@H]1C(=O)N(C)c2cnc(Nc3ccc(C(=O)NC4CCN(C)CC4)cc3OC)nc2N1C1CCCC1
Outline: as §1

volasertib = compound: CC[C@@H]1C(=O)N(C)c2cnc(Nc3ccc(C(=O)N[C@H]4CC[C@H](N5CCN(CC6CC6)CC5)CC4)cc3OC)nc2N1C(C)C [volasertib]
Outline: as §1

[8] = compound: CC[C@H](C)N1C=C(C2=C(C=C(C=C21)C3=CN=C(C=C3)N4CCNCC4)C(=O)NCC5=C(C=C(NC5=O)C)C)C
Outline: as §1

epoxomicin = compound: CC[C@H](C)[C@@H](C(=O)N[C@@H]([C@@H](C)O)C(=O)N[C@@H](CC(C)C)C(=O)[C@]1(CO1)C)NC(=O)[C@H]([C@@H](C)CC)N(C)C(=O)C [epoxomicin]
Outline: as §1

[9] = compound: CCn1c(C(=O)N(C2CC2)C2CC2)cc2c3c(ncn3C)c(Nc3cc(C)n(C)n3)nc21
Outline: as §1

[10] = compound: CCn1cc(-c2ccnc3[nH]c(-c4cccc(CN(C)C)c4)cc23)c(-c2ccc(NC(=O)N(C)C)cc2)n1
Outline: as §1

[11] = compound: CN(C)CC(=O)Nc1ccc2[nH]c(=O)c3ccccc3c2c1
Outline: as §1

rosiglitazone = compound: CN(CCOC1=CC=C(C=C1)C[C@H]2C(=O)NC(=O)S2)C3=CC=CC=N3 (racemic) [rosiglitazone]
Outline: as §1

[12] = compound: CN1C2=C(C3=C1C(=O)N(N=C3)CC4=CC(=CC=C4)N)SC(=C2)S(=O)C
Outline: as §1

[13] = compound: CN1CCC(CNc2ccc3ncc(-c4cccc(OC(F)(F)F)c4)n3n2)CC1
Outline: as §1

Measured: log2 fold change

PBK (UniProt Q96KB5)
inactive: [1] 0.01 | [2] -0.056 | [3] 0.069 | [4] -0.001 | Nexturastat A 0.037 | vemurafenib 0.124 | [5] 0.14 | [6] 0.144 | givinostat 0.143 | barasertib 0.145 | [7] -0.18 | [8] 0.121 | epoxomicin -0.005 | [9] -0.086 | [10] -0.026 | [11] 0.091 | rosiglitazone 0.092 | [12] 0.053 | [13] -0.187
active: volasertib -0.601

PCTP (UniProt Q9UKL6)
Sequence of UniProt Q9UKL6 (Q9UKL6 whole entry, looked up): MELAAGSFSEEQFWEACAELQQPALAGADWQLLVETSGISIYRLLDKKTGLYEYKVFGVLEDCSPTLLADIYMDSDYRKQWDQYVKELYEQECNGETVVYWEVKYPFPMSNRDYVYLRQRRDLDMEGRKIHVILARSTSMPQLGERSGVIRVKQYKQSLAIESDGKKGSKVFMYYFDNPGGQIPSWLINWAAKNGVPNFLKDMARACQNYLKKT
active: [13] -0.279
inactive: [1] -0.007 | [2] 0.004 | [3] 0.052 | [4] 0.039 | Nexturastat A -0.003 | vemurafenib 0.005 | [5] 0.066 | [6] 0.026 | givinostat -0.035 | barasertib 0.013 | [7] -0.017 | volasertib -0.012 | [8] -0.067 | epoxomicin 0.039 | [9] -0.058 | [10] -0.055 | [11] -0.005 | rosiglitazone 0.025 | [12] -0.011

PSMC1 (UniProt P62191)
Sequence of UniProt P62191 (P62191 whole entry, looked up): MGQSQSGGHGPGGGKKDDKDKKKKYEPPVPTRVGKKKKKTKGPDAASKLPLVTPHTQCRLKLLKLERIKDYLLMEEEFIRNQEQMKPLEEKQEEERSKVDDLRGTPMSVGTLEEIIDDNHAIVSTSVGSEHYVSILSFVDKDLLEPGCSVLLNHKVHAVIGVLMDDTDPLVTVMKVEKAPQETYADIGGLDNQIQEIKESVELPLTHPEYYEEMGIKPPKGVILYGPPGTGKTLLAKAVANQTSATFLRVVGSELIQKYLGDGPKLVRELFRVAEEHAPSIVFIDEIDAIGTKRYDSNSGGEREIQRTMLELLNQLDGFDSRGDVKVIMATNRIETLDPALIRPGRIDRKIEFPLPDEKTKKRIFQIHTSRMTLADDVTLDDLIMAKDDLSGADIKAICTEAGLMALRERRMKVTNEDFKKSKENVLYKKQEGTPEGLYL
active: epoxomicin -0.342
inactive: [1] 0.024 | [2] 0.033 | [3] -0.038 | [4] -0.069 | Nexturastat A 0.026 | vemurafenib -0.064 | [5] -0.06 | [6] -0.012 | givinostat -0.073 | barasertib -0.073 | [7] 0.038 | volasertib 0.129 | [8] -0.015 | [9] 0.042 | [10] 0.092 | [11] -0.003 | rosiglitazone -0.038 | [12] 0.031 | [13] 0.051

PEA15 isoform 2 (UniProt Q15121)
Sequence of UniProt Q15121 (Q15121 whole entry, looked up): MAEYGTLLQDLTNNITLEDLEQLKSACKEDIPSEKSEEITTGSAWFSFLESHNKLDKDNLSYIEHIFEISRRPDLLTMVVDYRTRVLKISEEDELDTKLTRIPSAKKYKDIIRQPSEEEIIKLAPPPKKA
inactive: [1] 0.004 | [2] -0.039 | [3] 0.042 | [4] -0.008 | Nexturastat A -0.071 | vemurafenib 0.002 | [5] 0.122 | [6] -0.003 | givinostat 0.003 | barasertib 0.082 | [7] -0.078 | volasertib -0.162 | [8] -0.018 | epoxomicin 0 | [9] 0.083 | [10] 0.022 | [11] 0.004 | rosiglitazone 0.025 | [12] -0.002 | [13] 0.039

PIKFYVE (UniProt Q9Y2I7)
active: volasertib -0.499
inactive: [1] -0.012 | [2] -0.02 | [3] 0.005 | [4] 0.006 | Nexturastat A 0.004 | vemurafenib 0.091 | [5] 0.109 | [6] -0.001 | givinostat 0.054 | barasertib 0.013 | [7] -0.182 | [8] 0.103 | epoxomicin -0.031 | [9] -0.049 | [10] -0.032 | [11] 0.032 | rosiglitazone 0.168 | [12] -0.05 | [13] -0.239

PSMD6 (UniProt Q15008)
Sequence of UniProt Q15008 (Q15008 whole entry, looked up): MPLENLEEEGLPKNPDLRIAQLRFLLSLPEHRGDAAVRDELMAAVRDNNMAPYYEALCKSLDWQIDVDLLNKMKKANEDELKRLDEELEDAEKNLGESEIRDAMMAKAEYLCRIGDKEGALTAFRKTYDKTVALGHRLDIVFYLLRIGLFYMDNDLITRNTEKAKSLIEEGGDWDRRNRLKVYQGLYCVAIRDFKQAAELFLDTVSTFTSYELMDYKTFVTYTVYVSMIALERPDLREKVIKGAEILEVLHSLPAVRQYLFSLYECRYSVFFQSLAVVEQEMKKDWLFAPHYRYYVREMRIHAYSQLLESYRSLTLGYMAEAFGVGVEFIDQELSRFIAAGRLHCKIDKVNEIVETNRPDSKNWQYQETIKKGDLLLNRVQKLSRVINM
inactive: [1] -0.007 | [2] -0.004 | [3] -0.045 | [4] -0.045 | Nexturastat A 0.108 | vemurafenib -0.055 | [5] -0.014 | [6] 0.01 | givinostat -0.034 | barasertib -0.012 | [7] 0.09 | volasertib 0.18 | [8] 0.01 | epoxomicin -0.247 | [9] -0.009 | [10] 0.063 | [11] -0.023 | rosiglitazone -0.029 | [12] 0.029 | [13] 0.061

PRKAR1A (UniProt P10644)
Sequence of UniProt P10644 (P10644 whole entry, looked up): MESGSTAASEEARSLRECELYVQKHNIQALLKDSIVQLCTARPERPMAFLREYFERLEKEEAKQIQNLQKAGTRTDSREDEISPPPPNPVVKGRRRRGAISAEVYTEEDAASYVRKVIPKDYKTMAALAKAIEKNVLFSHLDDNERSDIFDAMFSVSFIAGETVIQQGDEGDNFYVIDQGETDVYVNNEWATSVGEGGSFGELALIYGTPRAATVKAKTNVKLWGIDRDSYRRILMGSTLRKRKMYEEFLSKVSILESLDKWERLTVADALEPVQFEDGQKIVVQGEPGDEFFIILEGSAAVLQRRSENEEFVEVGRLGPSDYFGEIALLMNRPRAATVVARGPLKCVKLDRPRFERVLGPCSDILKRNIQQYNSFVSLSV
active: [13] 0.705
inactive: [1] 0.15 | [2] -0.051 | [3] 0.059 | [4] -0.103 | Nexturastat A 0.053 | vemurafenib -0.028 | [5] -0.085 | [6] 0.203 | givinostat 0.055 | barasertib -0.01 | [7] 0.213 | volasertib -0.054 | [8] -0.068 | epoxomicin -0.122 | [9] 0.071 | [10] 0.001 | [11] 0.023 | rosiglitazone -0.032 | [12] 0.132

PPIL1 (UniProt Q9Y3C6)
inactive: [1] -0.002 | [2] 0.023 | [3] 0 | [4] -0.024 | Nexturastat A 0.025 | vemurafenib -0.045 | [5] 0.027 | [6] -0.016 | givinostat -0.038 | barasertib 0.033 | [7] 0.014 | volasertib -0.051 | [8] 0.01 | epoxomicin -0.024 | [9] -0.042 | [10] 0.02 | [11] -0.014 | rosiglitazone 0.035 | [12] 0.049 | [13] 0.018

PLA2G15 (UniProt Q8NCC3)
Sequence of UniProt Q8NCC3 (Q8NCC3 whole entry, looked up): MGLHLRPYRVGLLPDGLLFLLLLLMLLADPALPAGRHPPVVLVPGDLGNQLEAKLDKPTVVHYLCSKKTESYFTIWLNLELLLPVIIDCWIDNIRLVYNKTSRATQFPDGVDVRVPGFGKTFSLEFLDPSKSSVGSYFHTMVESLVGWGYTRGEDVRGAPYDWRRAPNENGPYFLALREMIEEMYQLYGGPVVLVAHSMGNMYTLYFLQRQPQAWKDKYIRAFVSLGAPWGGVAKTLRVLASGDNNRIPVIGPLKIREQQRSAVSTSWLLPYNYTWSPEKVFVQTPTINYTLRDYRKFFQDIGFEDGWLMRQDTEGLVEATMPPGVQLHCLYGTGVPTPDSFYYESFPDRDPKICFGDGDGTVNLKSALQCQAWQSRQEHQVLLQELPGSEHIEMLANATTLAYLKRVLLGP
inactive: [1] 0.04 | [2] -0.013 | [3] 0.005 | [4] -0.026 | Nexturastat A 0.089 | vemurafenib 0.044 | [5] 0.001 | [6] -0.063 | givinostat 0.019 | barasertib 0.024 | [7] -0.084 | volasertib -0.166 | [8] 0.026 | epoxomicin 0.01 | [9] -0.017 | [10] 0.005 | [11] 0.006 | rosiglitazone 0.027 | [12] 0.043 | [13] -0.076

PTPMT1 (UniProt Q8WUK0)
Sequence of UniProt Q8WUK0 (Q8WUK0 whole entry, looked up): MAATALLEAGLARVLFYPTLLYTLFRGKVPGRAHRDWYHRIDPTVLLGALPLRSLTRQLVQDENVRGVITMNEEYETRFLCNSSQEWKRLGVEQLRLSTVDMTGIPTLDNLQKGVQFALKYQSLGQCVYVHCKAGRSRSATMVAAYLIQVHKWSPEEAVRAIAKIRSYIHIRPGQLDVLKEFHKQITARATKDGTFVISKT
active: [13] -1.21
inactive: [1] 0.043 | [2] -0.019 | [3] 0.025 | [4] 0.025 | Nexturastat A -0.114 | vemurafenib -0.047 | [5] 0.031 | [6] -0.029 | givinostat -0.029 | barasertib 0.041 | [7] -0.298 | volasertib -0.127 | [8] 0.002 | epoxomicin 0.088 | [9] 0.044 | [10] -0.051 | [11] 0.012 | rosiglitazone -0.012 | [12] -0.006

PXK (UniProt Q7Z7A4)
Sequence of UniProt Q7Z7A4 (Q7Z7A4 whole entry, looked up): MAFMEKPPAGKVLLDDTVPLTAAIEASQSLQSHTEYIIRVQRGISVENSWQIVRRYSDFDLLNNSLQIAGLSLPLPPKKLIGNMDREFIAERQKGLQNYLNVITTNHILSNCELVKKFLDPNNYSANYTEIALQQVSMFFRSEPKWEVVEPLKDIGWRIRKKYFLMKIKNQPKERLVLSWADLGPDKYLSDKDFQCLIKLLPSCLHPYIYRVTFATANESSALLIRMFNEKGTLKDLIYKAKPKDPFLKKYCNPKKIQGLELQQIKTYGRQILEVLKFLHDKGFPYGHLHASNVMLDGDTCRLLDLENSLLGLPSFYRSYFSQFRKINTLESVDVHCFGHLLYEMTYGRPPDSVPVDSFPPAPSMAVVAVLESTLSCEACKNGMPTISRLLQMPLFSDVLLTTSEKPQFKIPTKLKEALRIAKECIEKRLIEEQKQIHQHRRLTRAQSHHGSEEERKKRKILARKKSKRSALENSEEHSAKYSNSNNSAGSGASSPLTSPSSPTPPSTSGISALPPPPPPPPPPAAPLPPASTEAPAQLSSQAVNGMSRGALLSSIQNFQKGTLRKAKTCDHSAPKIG
inactive: [1] 0.017 | [2] -0.059 | [3] -0.041 | [4] 0.011 | Nexturastat A -0.018 | vemurafenib 0.017 | [5] 0.071 | [6] -0.046 | givinostat 0.022 | barasertib 0.002 | [7] -0.136 | volasertib -0.077 | [8] 0.04 | epoxomicin 0.029 | [9] 0.004 | [10] -0.012 | [11] 0.027 | rosiglitazone 0.046 | [12] -0.028 | [13] -0.208

PSMC6 (UniProt P62333)
Sequence of UniProt P62333 (P62333 whole entry, looked up): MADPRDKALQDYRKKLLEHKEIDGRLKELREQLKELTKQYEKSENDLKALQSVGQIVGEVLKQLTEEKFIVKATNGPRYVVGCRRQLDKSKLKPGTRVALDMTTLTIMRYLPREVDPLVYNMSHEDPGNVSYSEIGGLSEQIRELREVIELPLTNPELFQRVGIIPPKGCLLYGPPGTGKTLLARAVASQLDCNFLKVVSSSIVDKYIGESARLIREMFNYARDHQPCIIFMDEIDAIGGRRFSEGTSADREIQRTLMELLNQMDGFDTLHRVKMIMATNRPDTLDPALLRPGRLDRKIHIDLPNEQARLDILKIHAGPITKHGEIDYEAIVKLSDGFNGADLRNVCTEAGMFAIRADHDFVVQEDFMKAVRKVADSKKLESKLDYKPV
active: epoxomicin -0.312
inactive: [1] 0 | [2] 0.022 | [3] -0.034 | [4] -0.043 | Nexturastat A 0.034 | vemurafenib -0.067 | [5] -0.069 | [6] 0.01 | givinostat -0.081 | barasertib -0.055 | [7] 0.033 | volasertib 0.178 | [8] -0.021 | [9] -0.012 | [10] 0.029 | [11] -0.03 | rosiglitazone -0.038 | [12] 0.009 | [13] 0.018

PLSCR1 (UniProt O15162)
Sequence of UniProt O15162 (O15162 whole entry, looked up): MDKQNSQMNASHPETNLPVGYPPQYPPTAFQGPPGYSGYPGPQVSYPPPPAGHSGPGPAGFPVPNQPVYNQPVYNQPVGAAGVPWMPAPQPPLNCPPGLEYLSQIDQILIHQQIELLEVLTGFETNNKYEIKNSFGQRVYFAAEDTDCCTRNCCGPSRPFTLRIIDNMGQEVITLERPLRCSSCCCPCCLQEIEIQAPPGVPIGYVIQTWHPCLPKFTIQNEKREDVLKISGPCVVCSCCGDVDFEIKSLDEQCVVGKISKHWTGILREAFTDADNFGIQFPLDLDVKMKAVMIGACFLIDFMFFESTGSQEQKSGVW
inactive: [1] 0.13 | [2] 0.06 | [3] 0.025 | [4] -0.002 | Nexturastat A 0.008 | vemurafenib -0.05 | [5] 0.088 | [6] -0.101 | givinostat -0.033 | barasertib -0.104 | [7] 0.025 | volasertib -0.1 | [8] -0.069 | epoxomicin -0.022 | [9] 0.013 | [10] 0.053 | [11] 0.037 | rosiglitazone -0.033 | [12] -0.02 | [13] 0.044

PMPCB (UniProt O75439)
inactive: [1] 0.012 | [2] -0.063 | [3] -0.009 | [4] 0.03 | Nexturastat A -0.07 | vemurafenib 0.06 | [5] -0.019 | [6] -0.015 | givinostat -0.042 | barasertib 0.01 | [7] 0.008 | volasertib 0.138 | [8] 0.038 | epoxomicin 0.022 | [9] -0.017 | [10] -0.125 | [11] 0.032 | rosiglitazone 0.002 | [12] -0.084 | [13] 0.098

PRKAR2B (UniProt P31323)
Sequence of UniProt P31323 (P31323 whole entry, looked up): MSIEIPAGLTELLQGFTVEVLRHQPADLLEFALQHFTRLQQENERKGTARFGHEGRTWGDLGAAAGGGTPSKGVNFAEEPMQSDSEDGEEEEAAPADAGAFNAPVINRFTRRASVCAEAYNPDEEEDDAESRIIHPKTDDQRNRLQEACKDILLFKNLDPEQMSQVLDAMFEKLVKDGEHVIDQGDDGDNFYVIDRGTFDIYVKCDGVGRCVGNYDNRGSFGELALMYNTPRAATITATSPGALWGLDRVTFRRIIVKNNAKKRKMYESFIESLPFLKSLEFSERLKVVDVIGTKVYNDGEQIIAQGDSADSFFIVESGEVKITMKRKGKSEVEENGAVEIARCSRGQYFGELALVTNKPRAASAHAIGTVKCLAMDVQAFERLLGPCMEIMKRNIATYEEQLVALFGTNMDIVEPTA
inactive: [1] 0.04 | [2] 0.017 | [3] 0.038 | [4] 0.022 | Nexturastat A 0.046 | vemurafenib 0.033 | [5] 0.052 | [6] -0.014 | givinostat 0 | barasertib 0.047 | [7] -0.037 | volasertib 0.053 | [8] 0.056 | epoxomicin 0.025 | [9] -0.023 | [10] -0.023 | [11] -0.008 | rosiglitazone 0.051 | [12] 0.005
active: [13] -0.495

PKN1 isoform 2 (UniProt Q16512)
Sequence of UniProt Q16512 (Q16512 whole entry, looked up): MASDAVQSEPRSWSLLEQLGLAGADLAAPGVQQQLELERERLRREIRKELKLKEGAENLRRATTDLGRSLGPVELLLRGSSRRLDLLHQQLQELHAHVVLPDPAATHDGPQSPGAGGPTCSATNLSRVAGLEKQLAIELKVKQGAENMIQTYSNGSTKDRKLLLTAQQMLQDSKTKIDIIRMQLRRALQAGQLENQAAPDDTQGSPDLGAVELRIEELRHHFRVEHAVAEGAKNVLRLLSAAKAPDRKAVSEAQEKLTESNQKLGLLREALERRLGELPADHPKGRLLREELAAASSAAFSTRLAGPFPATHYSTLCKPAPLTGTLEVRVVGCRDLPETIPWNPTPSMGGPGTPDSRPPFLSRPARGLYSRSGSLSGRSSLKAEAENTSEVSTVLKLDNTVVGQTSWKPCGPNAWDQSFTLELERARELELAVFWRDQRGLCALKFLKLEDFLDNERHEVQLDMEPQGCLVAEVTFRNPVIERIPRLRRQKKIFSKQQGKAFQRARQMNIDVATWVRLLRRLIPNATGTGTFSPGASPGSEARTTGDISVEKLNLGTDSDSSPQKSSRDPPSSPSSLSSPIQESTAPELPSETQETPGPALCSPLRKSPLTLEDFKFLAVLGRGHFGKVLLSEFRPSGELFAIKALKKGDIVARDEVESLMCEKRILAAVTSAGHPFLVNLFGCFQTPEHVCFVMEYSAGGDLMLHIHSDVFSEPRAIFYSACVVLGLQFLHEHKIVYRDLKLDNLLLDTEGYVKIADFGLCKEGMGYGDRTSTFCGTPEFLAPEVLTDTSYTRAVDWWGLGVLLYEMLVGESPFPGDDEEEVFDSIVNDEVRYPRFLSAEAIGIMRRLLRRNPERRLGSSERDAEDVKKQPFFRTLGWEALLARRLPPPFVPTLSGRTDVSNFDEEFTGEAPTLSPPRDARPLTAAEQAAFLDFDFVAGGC
active: [13] -0.772
inactive: [1] 0.01 | [2] 0.002 | [3] 0.019 | [4] 0.014 | Nexturastat A 0.053 | vemurafenib 0.023 | [5] 0.03 | [6] 0.022 | givinostat 0.059 | barasertib 0.03 | [7] 0.005 | volasertib -0.105 | [8] 0.084 | epoxomicin 0.014 | [9] -0.185 | [10] -0.038 | [11] 0.009 | rosiglitazone 0.06 | [12] -0.021
